Our source for the outcome values is PubChem BioAssay (Tox21).

Records with an inconclusive call do not appear. The source made the active and inactive calls. Unless noted, calls follow the shape of the dose curve; as a rule, active = well fitted cell-killing curve with a large enough effect in the repeat runs; inconclusive = weak or mixed curves; inactive = no such curve, though single readings can be large or run the other way.

Test system in one experiment: not listed separately
As to the kind of experiment: qHTS assay to identify small molecule antagonists of the peroxisome proliferator-activated receptor delta (PPARd) signaling pathway - cell viability counter screen (AID 743213). Also: nearly all actives have a fitted effect of over 50% in size. The conditions noted are these: PPARd-bla HEK293H viability, CellTiter-Glo luminescence, 17 h; series mostly up to 62 µM. Summed up: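 Viability counter-screen, qHTS format: PPARd-bla HEK293H, L165041 300 nM final, 17 h compound exposure at 37 C, CellTiter-Glo luminescence after 30 min RT.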
(In general: qHTS replaces the single test concentration by a dilution series.)
Consider `CCC(C)n1c(=O)[nH]c(C)c(Br)c1=O` (configuration not stated), for which the compound was classed as inactive. Regarding `C[N+](C)=CCl`, the compound was classed as inactive. For `CCOP(=S)(OCC)Oc1cc(-c2ccccc2)on1`, the outcome was inactive.

For the compound `CC(C)(C)OC(=O)c1ncn2c1[C@@H]1CCCN1C(=O)c1c(Br)cccc1-2`, the compound was classed as inactive. For `O=C(Cc1ccccc1)OCc1ccccc1`, the result was inactive.

As to `CCOC(=O)NC(=S)Nc1ccccc1NC(=S)NC(=O)OCC`, the result was inactive. On the same count and under the same terms, in the case of `O=NN1CCN(N=O)CC1` it was “inactive”; in that of `COc1cc(OC)nc(Sc2cccc(Cl)c2C(=O)O)n1`, “inactive”; in that of `CN1CCC(O)(c2ccc(F)cc2)C(C(=O)c2ccc(F)cc2)C1` (configuration not stated), “inactive”.

For the compound `CCCCc1ccc(O)cc1`, the result was inactive. For `C1CCC(C2CCCCC2)CC1`, the compound was called inactive. On the same count and under the same terms, the value for `C#C[C@]1(O)C=C[C@H]2[C@@H]3CCC4=CC(=O)CC[C@@H]4[C@H]3CC[C@@]21CC` was “inactive”; that for `Nc1c(Br)cc([N+](=O)[O-])cc1[N+](=O)[O-]` was “inactive”. For the compound `CNC(=O)Oc1ccccc1C1OCCO1`, the compound was classed as inactive.

On to `O=[N+]([O-])c1ccc2c3c(cccc13)CC2`, for which the result was inactive.

`BrCCCCCCBr`: the result was inactive. As to `CCN(CC)c1nc(C)cc(OP(=S)(OC)OC)n1`, the compound was called inactive.

Turning to `CCOc1nc(C(Cl)(Cl)Cl)ns1`, the result was inactive. On to `C[C@H]1CCC[C@H](O)CCCCCc2cc(O)cc(O)c2C(=O)O1`, for which the result was inactive.

As to `CC(Cl)(Cl)[N+](=O)[O-]`, the result was inactive.

With `CC1(C(=O)Nc2ccc(O)c(Cl)c2Cl)CCCCC1`, the compound was called inactive. Consider `CCNc1nc(NC(C)C)nc(OC)n1`, for which the compound was called inactive. Take `CC1=NNC(=O)N(/N=C/c2cccnc2)C1`: the result was inactive.

Regarding `CCOP(=S)(OCC)SCSP(=S)(OCC)OCC`, the compound was classed as inactive. As to `CCCCOC(=O)c1ccccc1C(=O)O`, the call was inactive.

Turning to `Nc1cnn(-c2ccccc2)c(=O)c1Cl`, the outcome was inactive. On to `O=C(Nc1ccccc1)N(Cc1ccc(Cl)cc1)C1CCCC1`, for which the result was inactive. Same read-out and setting: the value for `CCCCOP(=O)(O)OCCCC` was “inactive”; that for `COP(N)(=S)Oc1ccccc1C(=O)OC(C)C` (configuration not stated) was “inactive”; that for `CNC(=O)Oc1ccc(N(C)C)c(C)c1` was “inactive”.

The target of the next experiment is Peroxisome proliferator-activated receptor delta (Homo sapiens) (UniProt Q03181). As to the kind of experiment: qHTS assay to identify small molecule antagonists of the peroxisome proliferator-activated receptor delta (PPARd) signaling pathway (AID 743215; active = well fitted inhibition curve with a large enough effect in the signal ratio in the repeat runs, not every such curve was filed as active; the % refers to the signal ratio;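 also: cells stimulated with agonist L165041 at 300 nM final during compound exposure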). The conditions noted are these: HEK293H PPARd-UAS-bla, beta-lactamase FRET ratio, antagonist, 17 h; series mostly up to 62 µM. Summed up: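 Read-out is beta-lactamase FRET fluorescence, measured 2 h after substrate addition at room temperature. Beforehand, UAS-bla HEK293H cells carrying the PPARd reporter were exposed to compounds with L165041 at 300 nM final for 17 h at 37 C.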
Chain of Peroxisome proliferator-activated receptor delta (Homo sapiens) (Q03181 whole entry, looked up): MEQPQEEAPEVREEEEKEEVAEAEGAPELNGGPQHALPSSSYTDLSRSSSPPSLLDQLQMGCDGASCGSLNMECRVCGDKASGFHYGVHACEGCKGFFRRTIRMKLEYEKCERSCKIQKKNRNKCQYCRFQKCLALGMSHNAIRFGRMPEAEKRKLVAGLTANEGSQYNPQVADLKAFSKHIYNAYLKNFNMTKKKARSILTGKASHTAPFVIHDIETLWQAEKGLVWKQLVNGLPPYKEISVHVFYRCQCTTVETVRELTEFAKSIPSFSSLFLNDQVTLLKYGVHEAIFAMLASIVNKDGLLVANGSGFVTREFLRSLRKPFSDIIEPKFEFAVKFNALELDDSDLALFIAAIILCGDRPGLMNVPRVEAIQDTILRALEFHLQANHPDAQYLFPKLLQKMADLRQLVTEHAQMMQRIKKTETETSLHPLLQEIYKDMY
Regarding `O=C(Cc1ccccc1)OCc1ccccc1`, the result was inactive. Take `CCOC(=O)NC(=S)Nc1ccccc1NC(=S)NC(=O)OCC`: the result was inactive. `CCCCc1ccc(O)cc1`: the result was inactive.

`CN1C(=S)CN=C(c2ccccc2)c2cc(Cl)ccc21`: the result was inactive. Same read-out and setting: in the case of `C1CCC(C2CCCCC2)CC1` it was “inactive”. On the same count and under the same terms, in the case of `CNC(=O)Oc1ccccc1C1OCCO1` it was “inactive”; in that of `Nc1cc(Cl)ccc1O`, “inactive”; in that of `O=[N+]([O-])c1ccc2c3c(cccc13)CC2`, “inactive”. On the same count and under the same terms, in the case of `CCN(CC)c1nc(C)cc(OP(=S)(OC)OC)n1` it was “inactive”; in that of `CCOc1nc(C(Cl)(Cl)Cl)ns1`, “inactive”; in that of `C[C@H]1CCC[C@H](O)CCCCCc2cc(O)cc(O)c2C(=O)O1`, “inactive”. In the case of `CC(Cl)(Cl)[N+](=O)[O-]`, the outcome was inactive. The same measure, in the same setting: the value for `CC1(C(=O)Nc2ccc(O)c(Cl)c2Cl)CCCCC1` was “inactive”; that for `CCNc1nc(NC(C)C)nc(OC)n1` was “inactive”; that for `CC1=NNC(=O)N(/N=C/c2cccnc2)C1` was “inactive”. For the compound `CCCSP(=O)(OCC)Oc1ccc(Br)cc1Cl` (configuration not stated), the outcome was inactive. Take `N#CC(CCc1ccc(Cl)cc1)(Cn1cncn1)c1ccccc1` (configuration not stated): the result was inactive. Consider `CCOP(=S)(OCC)SCSP(=S)(OCC)OCC`, for which the outcome was inactive. With `Nc1cnn(-c2ccccc2)c(=O)c1Cl`, the result was inactive.

For the compound `CCCCOP(=O)(O)OCCCC`, the outcome was inactive.

As for `COP(N)(=S)Oc1ccccc1C(=O)OC(C)C` (configuration not stated), the result was inactive. Regarding `CNC(=O)Oc1ccc(N(C)C)c(C)c1`, the result was inactive.
